Measurements reported in the supplement of paper PMC10849652.
Targets with a hit are over-represented here; the source holds about 8,800 in all. About 0.5% of all pairs of compound and target were hits.

What was measured:
Test in all cases: log2 fold change, soluble protein after heating vs DMSO (PISA); higher = thermal stabilisation; K562 lysate, 10 uM; active = over 0.2 and 3.5 SD of the protein, either way, in both replicates (recomputed)
erlotinib = compound: C#Cc1cccc(Nc2ncnc3cc(OCCOC)c(OCCOC)cc23)c1 [erlotinib]
Summary of the method: (§1)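 The values are log-two fold changes in thermal stability compared with solvent controls and come from duplicates. They were obtained by TMTpro 16plex LC-MS/MS, with channel sums equalised, on the supernatant after 21,000xg for 90 min. That supernatant came from crude K562 extract at 1 mg/mL protein treated with 10 μM compound for 30 min, heated for 3 min across 48°C-58°C, pooled and brought to 0.5% NP-40 at 4°C.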

[1] = compound: C/C(=N\NC(=O)C1=CC(=CC=C1)S(=O)(=O)N2CCOCC2)/C3=C(C=CC(=C3)Cl)O
Summary of the method: as §1

[2] = compound: C1=CC(=CC=C1C2=NC3=C(N2)C=C(C=C3)C(=O)N)OC4=CC=C(C=C4)Cl
Summary of the method: as §1

[3] = compound: C1=CC2=C(C=CC(=C2)/C=C\3/C(=O)NC(=NCC4=CC=CS4)S3)N=C1
Summary of the method: as §1

[4] = compound: C1=CC2=NC=CN=C2C=C1/C=C/3\C(=O)NC(=O)S3
Summary of the method: as §1

[5] = compound: C1=CC=C(C=C1)C2=NC(=C(N2)C3=CC=NC=C3)C4=CC(=C(C=C4)Cl)O
Summary of the method: as §1

[6] = compound: C1=CC=C2C(=C1)C3=NNC4=CC=CC(=C43)C2=O
Summary of the method: as §1

[7] = compound: C1CCN(C1)C(=O)NC2=CC=CC(=C2)NC3=NC=C(C(=N3)NCCC4=CN=CN4)Br
Summary of the method: as §1

[8] = compound: C1CN(CCC1(CC2=CC=C(C=C2)Cl)N)C3=NC=NC4=C3C=CN4
Summary of the method: as §1

IRAK-1-4 Inhibitor I = compound: C1COCCN1CCN2C3=CC=CC=C3N=C2NC(=O)C4=CC(=CC=C4)[N+](=O)[O-] [IRAK-1-4 Inhibitor I]
Summary of the method: as §1

ibrutinib = compound: C=CC(=O)N1CCC[C@@H](n2nc(-c3ccc(Oc4ccccc4)cc3)c3c(N)ncnc32)C1 [ibrutinib]
Summary of the method: as §1

[9] = compound: CC(=O)c1cnc2ccc(-c3cc(Cl)c(O)c(Cl)c3)nc2c1N[C@H]1CC[C@H](CN(C)C)CC1
Summary of the method: as §1

ralimetinib = compound: CC(C)(C)Cn1c(N)nc2ccc(-c3[nH]c(C(C)(C)C)nc3-c3ccc(F)cc3)nc21 [ralimetinib]
Summary of the method: as §1

[10] = compound: CC(C)(O)CC(=O)NCCn1ccc2ncnc(Nc3ccc(Oc4cccc(C(F)(F)F)c4)c(Cl)c3)c21
Summary of the method: as §1

[11] = compound: CC(C)C1=C2N=C(C=C(N2N=C1)NCC3=CC=CC=C3)NCCCCCCN
Summary of the method: as §1

[12] = compound: CC1=C(C(CC(=O)N1)C2=CC=C(C=C2)C(F)(F)F)C(=O)NC3=C(C=C4C(=C3)C=NN4)F
Summary of the method: as §1

[13] = compound: CC1=C(C2=C(C=C1)C(=O)C3=CC=CC=C3N2CCCN)C
Summary of the method: as §1

[14] = compound: CC1=C(C=C(C=C1)NC(=O)C2=CC(=CC=C2)C(C)(C)C#N)NC3=CC4=C(C=C3)N=CN(C4=O)C
Summary of the method: as §1

[15] = compound: CC1=C(C=C(C=C1)NC(=O)C2=CC(=CC=C2)N(C)C)NC(=O)C3=CC=C(C=C3)O
Summary of the method: as §1

[16] = compound: CC1=CC=C(C=C1)SC2=C3C=C(SC3=CN=C2)C(=O)N
Summary of the method: as §1

Measured: log2 fold change

EIF2D (UniProt P41214)
inactive: erlotinib 0.048 | [1] 0.019 | [2] -0.017 | [3] 0.054 | [4] 0.001 | [5] 0.008 | [6] -0.016 | [7] 0.025 | [8] 0.021 | IRAK-1-4 Inhibitor I -0.023 | ibrutinib 0.011 | [9] -0.017 | ralimetinib 0.018 | [10] 0.026 | [11] 0.03 | [12] -0.005 | [13] -0.03 | [14] -0.004 | [15] 0.016 | [16] 0.01

GABPB1 (UniProt Q06547)
inactive: erlotinib -0.004 | [1] 0.033 | [2] 0.012 | [3] 0.028 | [4] 0.035 | [5] 0.016 | [6] -0.009 | [7] 0.026 | [8] -0.008 | IRAK-1-4 Inhibitor I -0.042 | ibrutinib -0.106 | [9] -0.012 | ralimetinib 0.021 | [10] 0.014 | [11] 0 | [12] 0.013 | [13] -0.026 | [14] 0.003 | [15] 0.071 | [16] 0.024

FAT2 (UniProt Q9NYQ8)
Chain of UniProt Q9NYQ8 (Q9NYQ8 whole entry, looked up): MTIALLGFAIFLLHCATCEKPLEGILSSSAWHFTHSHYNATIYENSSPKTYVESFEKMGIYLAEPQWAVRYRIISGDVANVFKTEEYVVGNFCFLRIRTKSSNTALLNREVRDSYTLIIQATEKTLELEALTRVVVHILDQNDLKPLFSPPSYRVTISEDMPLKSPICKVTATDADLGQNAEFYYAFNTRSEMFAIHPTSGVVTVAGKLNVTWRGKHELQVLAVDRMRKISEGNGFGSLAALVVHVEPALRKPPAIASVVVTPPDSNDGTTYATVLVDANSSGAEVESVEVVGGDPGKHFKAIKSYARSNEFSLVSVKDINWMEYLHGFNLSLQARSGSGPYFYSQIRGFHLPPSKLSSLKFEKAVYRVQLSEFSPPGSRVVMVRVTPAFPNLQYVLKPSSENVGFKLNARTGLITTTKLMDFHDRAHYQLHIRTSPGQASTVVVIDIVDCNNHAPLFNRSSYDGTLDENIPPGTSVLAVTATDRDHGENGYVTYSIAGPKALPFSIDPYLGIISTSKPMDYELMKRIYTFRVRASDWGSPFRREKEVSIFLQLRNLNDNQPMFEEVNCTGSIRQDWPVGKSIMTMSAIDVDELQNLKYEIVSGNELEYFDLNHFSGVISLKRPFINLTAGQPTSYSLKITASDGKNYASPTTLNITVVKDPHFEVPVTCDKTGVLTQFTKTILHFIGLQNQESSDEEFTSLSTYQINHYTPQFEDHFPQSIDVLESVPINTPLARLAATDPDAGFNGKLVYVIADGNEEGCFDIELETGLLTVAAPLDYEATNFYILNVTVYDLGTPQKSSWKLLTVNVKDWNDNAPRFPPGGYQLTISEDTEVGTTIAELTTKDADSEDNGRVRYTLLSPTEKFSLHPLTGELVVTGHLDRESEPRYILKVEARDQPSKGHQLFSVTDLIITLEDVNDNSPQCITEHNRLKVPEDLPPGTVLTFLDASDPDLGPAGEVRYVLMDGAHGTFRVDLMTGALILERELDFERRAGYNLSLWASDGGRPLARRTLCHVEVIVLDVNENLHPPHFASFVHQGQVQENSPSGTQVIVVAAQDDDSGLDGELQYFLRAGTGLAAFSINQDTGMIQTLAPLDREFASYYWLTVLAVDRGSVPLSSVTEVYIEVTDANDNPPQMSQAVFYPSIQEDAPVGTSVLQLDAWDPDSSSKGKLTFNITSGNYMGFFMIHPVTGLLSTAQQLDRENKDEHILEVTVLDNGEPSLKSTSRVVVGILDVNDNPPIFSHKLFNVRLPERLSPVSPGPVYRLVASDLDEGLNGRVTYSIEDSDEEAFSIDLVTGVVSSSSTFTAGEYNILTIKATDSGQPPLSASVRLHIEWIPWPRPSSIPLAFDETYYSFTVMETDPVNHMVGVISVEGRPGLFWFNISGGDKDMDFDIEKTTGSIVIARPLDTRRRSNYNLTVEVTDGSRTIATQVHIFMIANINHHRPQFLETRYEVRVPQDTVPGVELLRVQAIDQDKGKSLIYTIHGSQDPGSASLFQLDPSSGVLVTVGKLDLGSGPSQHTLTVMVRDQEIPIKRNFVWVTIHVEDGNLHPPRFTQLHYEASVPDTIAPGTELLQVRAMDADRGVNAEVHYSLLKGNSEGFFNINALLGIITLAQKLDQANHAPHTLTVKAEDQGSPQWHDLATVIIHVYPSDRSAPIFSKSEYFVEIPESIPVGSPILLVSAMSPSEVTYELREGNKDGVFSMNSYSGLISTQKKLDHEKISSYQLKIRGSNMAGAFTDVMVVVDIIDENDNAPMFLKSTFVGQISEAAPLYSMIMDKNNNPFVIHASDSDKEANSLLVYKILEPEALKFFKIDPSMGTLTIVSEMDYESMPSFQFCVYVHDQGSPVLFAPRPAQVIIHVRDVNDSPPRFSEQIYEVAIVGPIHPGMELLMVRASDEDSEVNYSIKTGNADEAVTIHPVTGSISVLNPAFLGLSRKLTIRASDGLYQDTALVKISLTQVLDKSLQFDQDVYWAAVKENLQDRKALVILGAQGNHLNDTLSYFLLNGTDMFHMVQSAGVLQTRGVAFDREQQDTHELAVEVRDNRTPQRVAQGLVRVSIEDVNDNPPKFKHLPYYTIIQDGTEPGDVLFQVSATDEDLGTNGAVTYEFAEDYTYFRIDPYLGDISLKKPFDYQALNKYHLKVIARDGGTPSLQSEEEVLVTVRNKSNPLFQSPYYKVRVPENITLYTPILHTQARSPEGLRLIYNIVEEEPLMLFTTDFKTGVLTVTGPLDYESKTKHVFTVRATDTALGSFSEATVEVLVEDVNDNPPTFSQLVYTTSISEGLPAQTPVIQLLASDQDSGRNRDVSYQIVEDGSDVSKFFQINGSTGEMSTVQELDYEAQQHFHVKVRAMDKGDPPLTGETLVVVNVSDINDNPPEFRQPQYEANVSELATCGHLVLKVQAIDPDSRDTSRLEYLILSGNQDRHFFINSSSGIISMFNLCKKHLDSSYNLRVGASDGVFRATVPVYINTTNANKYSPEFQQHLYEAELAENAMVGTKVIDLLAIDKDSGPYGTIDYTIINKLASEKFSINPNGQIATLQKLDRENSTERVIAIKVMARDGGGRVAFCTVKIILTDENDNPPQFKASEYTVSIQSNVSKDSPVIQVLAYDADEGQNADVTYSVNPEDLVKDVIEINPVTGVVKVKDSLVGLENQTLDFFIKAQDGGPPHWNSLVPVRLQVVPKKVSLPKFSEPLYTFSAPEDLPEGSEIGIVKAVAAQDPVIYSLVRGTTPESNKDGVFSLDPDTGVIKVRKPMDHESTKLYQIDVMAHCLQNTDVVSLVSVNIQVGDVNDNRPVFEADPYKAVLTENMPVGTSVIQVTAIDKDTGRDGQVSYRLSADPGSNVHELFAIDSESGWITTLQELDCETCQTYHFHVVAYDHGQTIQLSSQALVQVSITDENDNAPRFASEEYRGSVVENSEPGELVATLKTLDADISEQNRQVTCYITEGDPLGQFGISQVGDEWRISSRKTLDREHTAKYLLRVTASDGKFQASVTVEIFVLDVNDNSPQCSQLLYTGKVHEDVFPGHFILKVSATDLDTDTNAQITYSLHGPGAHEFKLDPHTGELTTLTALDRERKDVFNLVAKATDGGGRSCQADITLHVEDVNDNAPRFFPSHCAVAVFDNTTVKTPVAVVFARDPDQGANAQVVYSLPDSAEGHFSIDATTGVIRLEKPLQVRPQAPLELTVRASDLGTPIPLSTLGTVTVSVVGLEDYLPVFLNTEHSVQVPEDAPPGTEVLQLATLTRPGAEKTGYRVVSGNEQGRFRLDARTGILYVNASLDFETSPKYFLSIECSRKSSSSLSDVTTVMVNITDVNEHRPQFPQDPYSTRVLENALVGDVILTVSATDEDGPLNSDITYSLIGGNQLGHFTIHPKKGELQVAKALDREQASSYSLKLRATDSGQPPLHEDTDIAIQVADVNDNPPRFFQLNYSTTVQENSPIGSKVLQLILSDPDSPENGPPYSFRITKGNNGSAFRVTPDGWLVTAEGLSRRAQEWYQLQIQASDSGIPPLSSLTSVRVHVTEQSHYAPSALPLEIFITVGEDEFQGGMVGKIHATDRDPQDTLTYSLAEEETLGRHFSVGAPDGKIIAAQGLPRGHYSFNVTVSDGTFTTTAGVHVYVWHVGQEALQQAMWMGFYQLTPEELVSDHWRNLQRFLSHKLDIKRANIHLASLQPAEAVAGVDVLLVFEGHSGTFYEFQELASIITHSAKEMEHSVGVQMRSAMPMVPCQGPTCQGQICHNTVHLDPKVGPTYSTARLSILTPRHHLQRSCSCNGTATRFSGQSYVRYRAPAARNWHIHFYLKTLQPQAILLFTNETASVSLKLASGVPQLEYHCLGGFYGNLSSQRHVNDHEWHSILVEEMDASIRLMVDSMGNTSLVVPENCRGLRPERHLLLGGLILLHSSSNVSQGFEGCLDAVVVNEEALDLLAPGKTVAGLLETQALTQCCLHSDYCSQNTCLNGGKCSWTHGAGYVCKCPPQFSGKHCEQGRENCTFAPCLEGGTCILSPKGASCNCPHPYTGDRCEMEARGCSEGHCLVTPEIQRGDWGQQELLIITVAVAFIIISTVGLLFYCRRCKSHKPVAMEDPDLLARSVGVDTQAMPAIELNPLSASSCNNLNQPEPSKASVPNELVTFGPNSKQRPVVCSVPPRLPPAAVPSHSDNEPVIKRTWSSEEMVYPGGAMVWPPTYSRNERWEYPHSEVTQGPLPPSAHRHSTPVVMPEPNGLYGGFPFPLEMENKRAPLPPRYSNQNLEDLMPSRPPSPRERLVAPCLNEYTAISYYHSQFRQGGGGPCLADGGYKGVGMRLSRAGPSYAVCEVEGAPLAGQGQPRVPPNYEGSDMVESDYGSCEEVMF
inactive: erlotinib 0.215 | [1] -0.092 | [2] -0.311 | [3] 0.038 | [4] -0.076 | [5] -0.135 | [6] -0.147 | [7] -0.007 | [8] 0.01 | IRAK-1-4 Inhibitor I -0.016 | ibrutinib 0.01 | [9] 0.057 | ralimetinib -0.156 | [10] -0.123 | [11] -0.314 | [12] -0.019 | [14] 0.166 | [15] 0.038 | [16] -0.023

DUS2 (UniProt Q9NX74)
Chain of UniProt Q9NX74 (Q9NX74 whole entry, looked up): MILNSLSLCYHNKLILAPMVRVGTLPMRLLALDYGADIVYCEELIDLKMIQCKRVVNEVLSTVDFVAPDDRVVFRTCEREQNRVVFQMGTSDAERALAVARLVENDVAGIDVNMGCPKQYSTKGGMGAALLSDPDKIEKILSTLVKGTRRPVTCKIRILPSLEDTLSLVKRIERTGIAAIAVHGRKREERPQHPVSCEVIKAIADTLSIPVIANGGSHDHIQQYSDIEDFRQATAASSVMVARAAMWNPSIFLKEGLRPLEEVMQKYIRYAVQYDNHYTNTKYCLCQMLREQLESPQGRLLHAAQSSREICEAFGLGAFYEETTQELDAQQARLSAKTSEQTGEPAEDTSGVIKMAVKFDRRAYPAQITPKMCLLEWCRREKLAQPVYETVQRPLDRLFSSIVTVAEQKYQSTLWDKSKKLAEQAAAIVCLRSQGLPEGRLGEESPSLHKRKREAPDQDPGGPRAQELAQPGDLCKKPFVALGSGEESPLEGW
inactive: erlotinib 0.006 | [1] 0.007 | [2] 0.017 | [3] 0.057 | [4] 0.027 | [5] 0.021 | [6] 0.033 | [7] -0.016 | [8] 0.05 | IRAK-1-4 Inhibitor I -0.004 | ibrutinib 0.071 | [9] -0.036 | ralimetinib 0.026 | [10] 0.097 | [11] -0.003 | [12] -0.056 | [13] -0.029 | [14] -0.004 | [15] 0.091 | [16] 0.01

FBXO45 (UniProt P0C2W1)
Chain of UniProt P0C2W1 (P0C2W1 whole entry, looked up): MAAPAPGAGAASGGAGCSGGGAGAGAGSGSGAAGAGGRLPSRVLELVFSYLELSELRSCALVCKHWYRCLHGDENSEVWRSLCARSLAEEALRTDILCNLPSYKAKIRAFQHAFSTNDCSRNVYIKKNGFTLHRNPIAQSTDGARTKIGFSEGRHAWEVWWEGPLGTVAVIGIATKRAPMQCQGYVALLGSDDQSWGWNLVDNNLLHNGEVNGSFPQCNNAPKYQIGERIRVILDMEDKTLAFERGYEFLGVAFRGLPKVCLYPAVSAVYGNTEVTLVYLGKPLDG
inactive: erlotinib 0.077 | [1] 0.016 | [2] -0.033 | [3] 0.092 | [4] -0.099 | [5] -0.126 | [6] -0.069 | [7] 0.018 | [8] 0.01 | IRAK-1-4 Inhibitor I -0.043 | ibrutinib 0.207 | [9] 0.075 | ralimetinib 0.173 | [10] 0.045 | [11] 0.043 | [12] 0.015 | [14] 0.064 | [15] 0.018 | [16] 0.081

EPB41, A0A2R8Y6D0
inactive: erlotinib 0.134 | [1] 0.064 | [2] -0.187 | [3] -0.012 | [4] -0.004 | [5] 0.066 | [6] -0.004 | [7] -0.042 | [8] 0.054 | IRAK-1-4 Inhibitor I -0.071 | ibrutinib 0.04 | [9] 0.007 | ralimetinib 0.171 | [10] 0.094 | [11] -0.061 | [12] -0.012 | [13] 0 | [14] -0.065 | [15] 0.078 | [16] -0.02

EP300 (UniProt Q09472)
inactive: erlotinib 0.017 | [1] 0.011 | [2] -0.024 | [3] -0.017 | [4] 0.078 | [5] -0.015 | [6] -0.019 | [7] -0.033 | [8] 0 | IRAK-1-4 Inhibitor I -0.006 | ibrutinib 0.084 | [9] 0.117 | ralimetinib -0.026 | [10] -0.011 | [11] -0.07 | [12] 0.423 | [13] -0.011 | [14] -0.035 | [15] -0.025 | [16] -0.008

FNBP1L (UniProt Q5T0N5)
inactive: erlotinib 0.015 | [1] -0.018 | [2] 0.013 | [3] 0.031 | [4] 0.044 | [5] 0.066 | [6] 0 | [7] -0.012 | [8] -0.061 | IRAK-1-4 Inhibitor I -0.016 | ibrutinib 0.034 | [9] -0.006 | ralimetinib 0.055 | [10] -0.082 | [11] -0.003 | [12] 0 | [13] 0.066 | [14] -0.007 | [15] 0.035 | [16] 0.034

FBXO9 (UniProt Q9UK97)
inactive: erlotinib -0.06 | [1] 0.126 | [2] 0.091 | [3] 0.013 | [4] 0.086 | [5] 0.01 | [6] -0.032 | [7] 0.019 | [8] -0.108 | IRAK-1-4 Inhibitor I -0.005 | ibrutinib 0.006 | [9] -0.014 | ralimetinib -0.046 | [10] 0.077 | [11] -0.09 | [12] 0.009 | [13] 0.019 | [14] 0.017 | [15] 0.047 | [16] 0.026
